Pol iota inh = qHTS for Inhibitors of Polymerase Iota; Potency, µM (doses to about 115 µM), actives largely listed as inhibitors; AID 588590, 2011; Pol iota fluorescent replication assay, 10 min; hit rate 1% among 390,000
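Pol iota at 10 nM preincubated 15 min with compounds at room temperature; reaction started with fluorescent substrate, 50 nM final. Fluorescence read kinetically at 0 and 10 min; buffer-only wells as negative control.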
POLB inh = qHTS Assay for Inhibitors of DNA Polymerase Beta. P06746. Pol beta primer extension/strand displacement, fluorescence kinetic. Potency, µM (highest dose often 114 µM), actives largely listed as inhibitors. hit rate 1.3% among 340,000. AID 485314, 2010
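10 nM enzyme + cpd, 15 min RT; start with substrate 50 nM final; read 0 min and after 10 min RT. Corrected, normalized data; 4-parameter Hill curve fit.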
TDP1 block = qHTS Assay for Inhibitors of Tyrosyl-DNA Phosphodiesterase (TDP1) | Tyrosyl-DNA phosphodiesterase 1 (Homo sapiens), Q9NUW8 | recombinant TDP1, AlphaScreen DNA substrate cleavage | Potency, µM (series often up to 130 µM), actives largely listed as inhibitors | hit rate 0.28% among 350,000 | AID 485290, 2010; further: nearly all actives have a fitted effect of over 40% in size
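Enzyme-compound mixtures sat 15 min at room temperature, followed by a 5 min reaction with 15 nM final substrate and 10 min with AlphaScreen beads. Recombinant human Tdp1 was used at 1 nM final.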
Pol eta inh = qHTS for Inhibitors of Polymerase Eta; hit rate 1.2% among 390,000; Potency, µM (titrated, usually from 114 µM), hits mostly inhibitors; DNA polymerase eta (Homo sapiens), Q9Y253; recombinant Pol eta, fluorescent DNA replication assay
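Pol eta (10 nM) was preincubated with compounds for 15 min at room temperature, after which fluorescent replication substrate (50 nM final) was added to start the reaction. Fluorescence was read kinetically at 0 and 10 min.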
POLK inh = qHTS for Inhibitors of Polymerase Kappa; Potency, µM (series often up to 107 µM), usual class: inhibitors; hit rate 0.53% among 400,000; purified Pol kappa, fluorescent DNA synthesis assay, 10 min
Target sequence (Q9UBT6 whole entry, looked up): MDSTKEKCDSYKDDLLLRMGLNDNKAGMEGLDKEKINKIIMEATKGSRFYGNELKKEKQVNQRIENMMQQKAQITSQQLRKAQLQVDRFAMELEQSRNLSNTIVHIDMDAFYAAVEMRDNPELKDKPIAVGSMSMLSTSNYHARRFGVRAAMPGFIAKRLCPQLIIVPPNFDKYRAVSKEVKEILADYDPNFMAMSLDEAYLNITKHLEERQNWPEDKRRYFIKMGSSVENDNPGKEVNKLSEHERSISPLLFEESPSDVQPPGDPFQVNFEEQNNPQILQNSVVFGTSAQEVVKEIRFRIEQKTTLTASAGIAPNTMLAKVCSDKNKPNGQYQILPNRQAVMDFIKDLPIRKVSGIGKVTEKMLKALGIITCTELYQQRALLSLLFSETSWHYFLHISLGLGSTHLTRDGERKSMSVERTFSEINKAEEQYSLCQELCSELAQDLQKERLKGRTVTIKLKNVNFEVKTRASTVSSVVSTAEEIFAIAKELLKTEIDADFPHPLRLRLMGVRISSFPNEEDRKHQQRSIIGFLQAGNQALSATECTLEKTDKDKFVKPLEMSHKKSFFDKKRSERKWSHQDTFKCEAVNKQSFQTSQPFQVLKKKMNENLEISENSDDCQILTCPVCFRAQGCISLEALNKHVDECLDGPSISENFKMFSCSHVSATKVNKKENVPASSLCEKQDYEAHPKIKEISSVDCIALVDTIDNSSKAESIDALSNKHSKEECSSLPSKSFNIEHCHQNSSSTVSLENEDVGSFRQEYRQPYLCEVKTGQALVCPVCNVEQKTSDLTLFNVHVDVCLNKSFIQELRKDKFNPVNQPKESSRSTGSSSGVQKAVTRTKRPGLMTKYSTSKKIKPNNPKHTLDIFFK
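10 nM Pol kappa preincubated 15 min at room temperature with compounds, then reaction started with substrate at 50 nM final. Fluorescence read kinetically at 0 and 10 min; buffer-only wells served as negative control.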
Hits are given with their value; – = inactive; ? = inconclusive; · = no result given; [ ] = dose if it differs, or a comment. A selection: hits, their analogues and other compounds. The true share with any hit is near 2.4%. The call rests on the fitted dose curve; in most records, active means well fitted curve in the direction sought with a large enough effect; inconclusive means small, poorly fitted or top-dose-only effect, or another doubt; inactive means no such curve, though single readings can be large; an effect the other way counts as inactive or inconclusive.

SMILES	Pol iota inh	POLB inh	TDP1 block	Pol eta inh	POLK inh
C/C(=N\Nc1nc(-c2cc(C)ccc2C)cs1)c1cc2c(ccc3ccccc32)oc1=O	?	?	–	–	79.4µM
CC(=O)Nc1ccc(S(=O)(=O)Nc2nc3nc(-c4ccccc4)cc(-c4ccccc4)n3n2)cc1	?	–	·	–	79.4µM
CC1CCN(CCCCOc2ccccc2[N+](=O)[O-])CC1	79µM	–	–	–	–
C=CCSc1nc2sc(C)c(C)c2c(=O)n1CC=C	–	–	–	–	–
COc1ccc(-c2nc3ccc(Cl)cc3c(=O)n2Cc2ccccc2)cc1COc1ccc(NC(C)=O)cc1	·	·	–	·	·
Cc1ccc(C(=O)Nc2nnc(SCc3cc(=O)c4c(C)ccc(C)c4[nH]3)s2)cc1	?	50.1µM	–	–	–
Cc1ccc(NC(=O)c2ccc(CNS(=O)(=O)c3ccc4c(c3)C(C)(C)C(=O)N4C)cc2)cc1C	–	–	–	–	–
COc1ccc(CNC(=O)CCCN2C(=O)COc3ccc(C)cc32)cc1	–	–	–	–	–
COC(=O)CCC(=O)OC1(C)C(=O)C2=CN(C(CO)CO)C(c3ccc(OC)cc3)=CC2=C(Br)C1=O (stereo not drawn)	·	–	–[21 µM]	·	·
CCc1cc2c(=O)n(Cc3ccco3)c(SCc3c(C)noc3C)nc2s1	14µM	–	–	–	–
CCOC(=O)/C(=C\c1cccc(O)c1)c1nc2sc(C)c(C)c2c(=O)[nH]1	17.8µM	–	–	–	–
O=C(O)/C(=C\c1cccc(O)c1)c1ccc(S(=O)(=O)N2CCCC2)s1	?	·	·	35µM	?
Cc1csc[n+]1CC(=O)c1ccccc1	–	·	·	·	–
CC(c1ccco1)N(C)c1ncnc2ccc(-c3ccc4c(c3)OCO4)cc12 (stereo not drawn)	·	·	–	·	·
O=C(O)CSc1c2c(nc3cc(C(=O)Nc4ccc(F)c(Cl)c4)ccc13)CCCC2	?	–	56µM	50µM	–
O=C(O)c1cccc(NS(=O)(=O)c2ccc(Oc3ccc(S(=O)(=O)Nc4cccc(C(=O)O)c4)cc3)cc2)c1	–	·	·	–	–
O=C(Cc1ccc(-n2cccc2)cc1)NCc1cccs1	–	44.7µM	–	?	–
O=[N+]([O-])c1cc(/C=N\Nc2nc(-c3ccccc3)cs2)ccc1O	?	39.8µM	–	79.4µM	–
COC(=O)c1cccc(-n2c(C)cc(/C=C3\SC(=O)NC3=O)c2C)c1	·	·	·	–	·
CCn1cc(C(=O)O)c(=O)c2cc(F)c(N3CCN(C(=S)NC(=O)c4cccc(C)c4)CC3)cc21	–	–	·	–	–
COc1ccc(NS(=O)(=O)c2cccc(C(=O)N/N=C(\C)c3cccnc3)c2)cc1	–	·	–	–	–
CCc1ccc(C2=C(C)C(N3CCC(C(=O)Nc4ccc(F)cc4)CC3)=NS2(=O)=O)cc1	?	22.4µM	–	·	–
O=C(NC1CCCC1)c1ccc(CSc2nc3cccnc3n2Cc2ccccc2F)cc1	–	–	–	–	–
O=C(C1CCCCC1)N1CCCc2ccccc21	–	89.1µM	–	–	–
O=C(CSc1nnc(-c2ccncc2)n1-c1ccc(F)cc1)NC(=O)NCc1ccco1	20µM	28µM	·	79µM	?
SMILES	Pol iota inh	POLB inh	TDP1 block	Pol eta inh	POLK inh
Cc1ccc2nc(N/N=C\c3ccc([N+](=O)[O-])o3)nc(-c3ccccc3)c2c1	?	28µM	–	?	–
Cc1ccc(C(=O)OCC(=O)NC2CCCc3ccccc32)o1 (stereo not drawn)	–	·	–	–	–
O=C(Nc1cccc(-c2cn3cccnc3n2)c1)c1ccc(Br)o1	79µM	–	·	–	?
Cc1ccc2oc(C(=O)NCC(c3ccc(Cl)cc3)N3CCOCC3)c(C)c2c1 (stereo not drawn)	–	–	–	?	–
C/C(=N\Nc1nc2ccccc2c(=O)n1O)c1ccco1	17.8µM	?	·	?	–
COc1ccc(-c2cn3cccnc3n2)cc1NC(=O)c1ccc(Br)o1	?	?	50µM	–	–
O=C(/C=C/c1ccc(Br)cc1)NC(=O)c1ccccc1O	–	31.6µM	–	–	–
Cc1cccc(N=C2NC(=O)S/C2=C\c2ccco2)c1	35µM	?	–	?	79µM
COc1ccc(-c2csc(NC(=O)c3cccc(N4C(=O)CCC4=O)c3)n2)cc1C	–	–	–	–	–
Cc1ccn2c(=O)nc(SCC(=O)NC3CCCCC3)nc2c1	–	·	·	–	–
CNc1cccc(S(=O)(=O)N2CCCN(S(=O)(=O)c3ccc4c(c3)OCCO4)CC2)c1	·	·	–	·	·
O=C(NN1C(=O)/C(=C/c2ccc(O)c([N+](=O)[O-])c2)SC1=S)c1ccccc1Cl	40µM	–	–	–	45µM
CCOC(=O)c1ccc(N2C(=O)c3n[nH]c(-c4cccs4)c3C2c2cccc(F)c2)cc1 (stereo not drawn)	–	–	–	–	–
Cc1ccc(CSc2nnc(SCC(=O)N/N=C/C=C/c3ccco3)s2)cc1	?	22.4µM	–	?	?
CC(C)(C)n1ncc2c(=O)n(Cc3cccc(C#N)c3)cnc21	–	·	·	·	–
COc1ccc(C(=O)COC(=O)c2ccc(Cl)nc2)c(OC)c1	39.8µM	·	50.1µM	?	–
Cn1cnc([N+](=O)[O-])c1SCC(=O)NN	79.4µM	–	·	–	?
COc1cc(OC)c([C@@H]2O[C@H](CO)[C@@H](O)[C@H](O)[C@H]2O)c(OC)c1	·	·	–	·	·
COc1ccc2[nH]c(C(=O)O)c(CCN3C(=O)c4cccc([N+](=O)[O-])c4C3=O)c2c1	–	–	44.7µM	?	–
COc1cccc(CNCCSc2nnnn2-c2ccccc2)c1OC	–	–	–	–	–
COc1ccc(-c2cc3ccc(O)c(CN4CCCC4)c3oc2=O)cc1	–	–	–	–	–
O=C(Nc1nnc(SCc2cc(=O)c3ccccc3[nH]2)s1)c1ccccc1	–	–	–	–	–
O=S(=O)(/N=C(/Sc1ccccc1)c1ccccc1)c1ccc(Cl)cc1	?	·	–	·	–
COc1ccc(-c2cc(C(=O)Nc3cnn(Cc4ccc(F)cc4)c3)no2)cc1OC	–	–	–	–	–
COc1cc(/C=C(\C#N)c2nc3ccccc3[nH]2)cc(OC)c1O	?	?	–	?	?
O=C(CCCCn1c(=O)[nH]c2ccsc2c1=O)N1CCN(c2cccc(C(F)(F)F)c2)CC1	–	–	–	–	–
CN(CC(=O)Nc1ccc(Cl)cc1)C(=O)CCc1c[nH]c2ccccc12	–	–	–[0.0935 µM]	–	–

Source: PubChem
